Results filed as inconclusive are left out. A number with no mark means an inactive call. Active and inactive are the calls of the source. The call rests on the fitted dose curve; in most records, active means well fitted cell-killing curve with a large enough effect; inconclusive means small, poorly fitted or top-dose-only effect; inactive means flat fitted curve, though single readings scatter.
On the % scale 0 is the no-effect control and ±100 the full control effect.

This assay can be described thus: Cellular viability qHTS for adrenocortical cancer (ACC) cell line SW-13 (AID 1963989). Further: nearly all actives have a fitted effect of over 65% in size.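 On activity (max response): cells grown in serum-free medium with ITS supplement.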 The following applies: SW-13 ACC cells viability, CellTiter-Glo, 48 h; activity (max response): active compounds read low. The source says: PI: Naris Nilubol, MD Surgical Oncology Program, National Cancer Institute (NCI) National Institute of Health (NIH), Bethesda, Maryland Adrenocortical cancer (ACC) is a rare malignancy with poor survival outcomes and few treatment options. Currently, mitotane is the only FDA-approved therapy for ACC. Although adjuvant radiation therapy is rarely utilized, it has the potential to improve survival in select cases. Through a quantitative high-throughput drug screen (qHTS), we identified auranofin (AF), a thioredoxin reductase (TXNRD) inhibitor, as a promising candidate drug. This study aims to evaluate whether AF can enhance the efficacy of radiation therapy in the treatment of ACC. Two human ACC cell lines, SW-13 and NCI-H295R, were screened using the National Center for Advancing Translational Sciences (NCATS) Pharmaceutical Collection (NPC) and the Mechanism Interrogation PlatE (MIPE) library (~4,991 compounds). CellTiter-Glo (Cat # G7570, Promega, Madison, WI) was utilized to measure cell viability. Described herein are the results of the corresponding viability assay.
PROTOCOL TABLE (as described by Inglese J, Shamu CE and Guy RK. 2007) SEQUENCE No. (e.g., 1, 2, 3, etc.); […] (e.g., Cells, Incubation, Reagent, etc.); VALUE; DESCRIPTION. 1; Cells; 5 uL; white, solid-bottom, 1536-well tissue-culture treated plates. 2; Time; overnight culture at 37C with 5% CO2. 3; Compounds and control; 23 nL; Kalypsis pin tool (Wako USA) equipped with a 1536-well pin head to transfer to the assay plates. 4; Time; 48 hours; 37C with 5% CO2. 5; Reagent; 4 uL; CellTiter-Glo luminescent substrate mix. 6; Time; 20 min at room temperature. 7; Detection; Luminescence; ViewLux plate reader NOTES (numbers refer to Sequence numbers above) 1. SW13 cells were harvested from a T175 flask and resuspended in ITS-supplemented DMEM serum-free medium at a concentration of 300 000 cells/mL. Then 5 uL of resuspended cells were dispensed into each well of white, solid-bottom, 1536-well tissue-culture-treated plates using a multidrop combi dispenser. The plates were covered with stainless steel gasket lids. 2-3. The plates were cultured overnight at 37C with 5% CO2. Twenty-three nL of compounds (eight selected concentrations from the NPC / MIPE) or positive control (10 mM stock of bortezomib) in DMSO was transferred to each well of the assay plate using a pin tool (Kalypsys, San Diego, CA, USA). The final concentration of the compounds in the 5 uL assay volume ranged from 0.5 nM to 46 uM. 4-6. After 48 hours of incubation at 37C and 5% CO2, 4 uL of CellTilter-Glo luminescent substrate mix (Promega, Madison, WI, USA) was added to each well. Then the plates were incubated for 20 minutes at room temperature. 7. After incubation, luminescence was measured using a ViewLux plate reader (PerkinElmer, Waltham, MA, USA) with a clear filter was used to measure the number of metabolically competent cells. To determine compound activity in the qHTS assay, the titration-response data for each sample was plotted and modeled by a four-parameter logistic fit yielding IC50 and efficacy (maximal response) values. […] REFERENCES: Inglese J, Shamu CE and Guy RK, Reporting data from high throughput screening of small molecule libraries, Nature Chemical Biology, 2007, 3(8): 438-441. doi.org/10.1038/nchembio0807-438.
Background: Quantitative high-throughput screening tests each substance at several concentrations.
Consider `COc1ccc([C@@H]2Sc3ccccc3NC(=O)[C@@H]2O)cc1`, for which the Potency was 7.31 µM (active).
As for `CCC(=O)Oc1ccc2c(c1)CC[C@@H]1[C@@H]2CC[C@@]2(C)[C@H]1C[C@@H](OC(=O)CC)[C@@H]2OC(=O)CC`, the activity (max response) is 0.953%.
As to `C/C=C(/C(=C/C)c1ccc(OC(C)=O)cc1)c1ccc(OC(C)=O)cc1`, the Potency is 18.4 µM (active).
With `CN(C(=O)CCCOc1ccc2[nH]c(=O)ccc2c1)C1CCCCC1`, the activity (max response) is -3.83%.
On to `C=C[C@@H]1CN2CCC1C[C@H]2[C@H](O)c1ccnc2ccc(OC)cc12` (some centres undefined), for which the activity (max response) is 5.73%.
Same read-out and setting: with `C=CC[N+]1([C@H]2C[C@H]3[C@@H]4CC[C@H]5C[C@H](O)[C@@H](N6CCOCC6)C[C@]5(C)[C@H]4CC[C@]3(C)[C@H]2OC(C)=O)CCCC1` the figure was -12.6%.
Same read-out and setting: under `COc1ccc2c(c1)C(=O)N(CCc1ccc(S(=O)(=O)NC(=O)NC3CCCCC3)cc1)C(=O)C2(C)C` stands -10.4%; under `O=C(CCBr)N1CCN(C(=O)CCBr)CC1`, -6.49%.
Regarding `C[C@H](N)C(=O)N[C@@H](C)C(=O)NC1[C@H]2CN(c3nc4c(cc3F)c(=O)c(C(=O)O)cn4-c3ccc(F)cc3F)C[C@@H]12` (some centres undefined), the activity (max response) was -13.3%.
On the same count and under the same terms, under `O=C(CCCN1CCN(c2ccccn2)CC1)c1ccc(F)cc1` stands -12.5%; under `COc1ccc2cc(CCC(C)=O)ccc2c1`, 2.06%; under `O=C(O)c1c(O)c(-c2ccccc2)nc2ccccc12`, 3.37%.
As for `Cn1cc(C(=O)[C@@H]2CCc3nc[nH]c3C2)c2ccccc21`, the activity (max response) is -8.02%.
The same measure, in the same setting: with `C[C@H]1CN(C2COC2)CCN1c1ccc(Nc2cc(-c3ccnc(N4CCn5c(cc6c5CC(C)(C)C6)C4=O)c3CO)cn(C)c2=O)nc1` the figure was 10.6%; with `O=C(Cc1ccccc1)Nc1nnc(CCSCCc2nnc(NC(=O)Cc3ccccc3)s2)s1`, 11.1%.
For `CCc1cc(Nc2nccc(-c3c(-c4ccc(OC)c(C(=O)Nc5c(F)cccc5F)c4)nc4ccccn34)n2)c(OC)cc1N1CCC(N2CCN(S(C)(=O)=O)CC2)CC1`, the activity (max response) is -11.3%.
The same measure, in the same setting: with `CC(C)NC[C@@H](O)COc1cccc2ccccc12` the figure was -19.3%; with `CCn1c(=O)c2c(nc(/C=C/c3ccc(OC)c(OC)c3)n2C)n(CC)c1=O`, -21.5%.
On the same count and under the same terms, under `CCCCN(CCCC)C(C(N)=O)c1ccc(OC)cc1` (centres undefined) stands 14.1%; under `Cc1c(Cl)cccc1S(=O)(=O)Nc1nc(CCN2CCOCC2=O)cs1`, 12.4%.
`Nc1n[n+]([O-])c2ccccc2[n+]1[O-]`: the activity (max response) was -11.6%.
With `N[C@H](C(=O)O)[C@@H](O)c1ccc(O)c(O)c1`, the activity (max response) is 16%.
Still for that read-out and setting: under `CC(=C(CCOC(=O)C(C)C)SSC(CCOC(=O)C(C)C)=C(C)N(C=O)Cc1cnc(C)nc1N)N(C=O)Cc1cnc(C)nc1N` stands 9%; under `COc1ccc(-n2c(SCCCN3C(=O)c4cccc5cccc(c45)C3=O)nnc2-c2ccncc2)cc1`, -14.9%.

The record behind these values is PubChem BioAssay (NCATS).
